Compounds with a hit are over-represented: about 4.6% of the library has one in this group of screens.
D1 potentiator: human D1 dopamine receptor positive modulation. P21728. HEK293 TREx D1 cells, calcium flux, dopamine EC20 potentiation. potentiation, % at 10 µM. 360,000 compounds, 0.036% hits. AID 504651; in the data active = potentiation above about 30%
Target sequence (P21728 whole entry, looked up): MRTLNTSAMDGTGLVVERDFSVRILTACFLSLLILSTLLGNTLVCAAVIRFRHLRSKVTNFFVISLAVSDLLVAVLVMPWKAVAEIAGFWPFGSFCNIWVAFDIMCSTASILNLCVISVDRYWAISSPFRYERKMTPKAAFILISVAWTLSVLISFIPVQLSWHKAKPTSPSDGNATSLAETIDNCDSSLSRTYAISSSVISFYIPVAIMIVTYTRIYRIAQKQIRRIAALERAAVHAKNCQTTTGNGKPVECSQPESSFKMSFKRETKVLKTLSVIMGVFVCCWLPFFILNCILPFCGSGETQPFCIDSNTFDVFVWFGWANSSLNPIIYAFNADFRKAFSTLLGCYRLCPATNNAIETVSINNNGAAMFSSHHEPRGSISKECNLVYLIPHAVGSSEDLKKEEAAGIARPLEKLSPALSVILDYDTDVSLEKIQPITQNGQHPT
TRHR enhancer: allosterically enhances the human TRH receptor; enhancement, % at 2 µM; P34981; TRHR cells, fluo-8 calcium fluorescence, EC20 TRH enhancement; 360,000 compounds, 0.66% hits; in the data active = enhancement above about 30%
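TRHR-expressing cells loaded with fluo-8 calcium dye were read kinetically (ex 480/em 530) during compound addition, then stimulated with an EC20 of TRH (10 nM final). Enhancement of the Gq-mediated intracellular calcium response was scored.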
D1 ag: activates the human D1 dopamine receptor; HEK293 T-REx D1 cells, calcium flux, agonist mode; 360,000 compounds, 1% hits; P21728; activation, % at 2 µM
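Agonism was scored from calcium flux recorded over 180 s (1 read/s) after pintool compound addition, following a 10-cycle baseline. Cells were inducible force-coupled HEK293 TREx D1, plated overnight at 30 C and loaded with no-wash calcium dye.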
TRHR ag: activates the human TRH receptor | P34981 | TRHR cells, calcium flux fluo-8, FDSS agonist mode | activation, % at 2 µM | 360,000 compounds, 0.18% hits
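Steps: seed TRHR cells overnight; add fluo-8 no-wash Ca dye, RT 30 min–1.5 h; record 10 s baseline; pin-transfer compounds; monitor fluorescence 1 cycle/s for the agonist window. Calcium increases flag candidate agonists.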
D1 antag: blocks dopamine activation of the human D1 receptor; P21728; HEK293 TREx D1 cells, calcium flux, dopamine EC80; hits give low values; activity change, negative = inhibition, % at 10 µM; 360,000 compounds, 3.2% hits; in the data active = activity change below about -30%
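Calcium flux readout: force-coupled, inducible Hek293 Trex D1 line, cells induced overnight at 30 C with tetracycline, dye-loaded 30–90 min at RT. Antagonism scored against EC80 dopamine challenge given 180 s after compound.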
A number is an active result; – = inactive; · = no result given; ! = repeats disagree. Cut-off read from the data, not from the text of the source, unless noted: active = activation above about 30%; inactive = the rest.

SMILES	D1 potentiator	TRHR enhancer	D1 ag	TRHR ag	D1 antag
COCc1cc(C)nc2sc3c(=O)n(-c4cc(C)ccc4C)nnc3c12	–	–	–	–	–
O=c1[nH]c(CN2CCN(c3ncccn3)CC2)nc2c(Br)cc(Br)cc12	–	30	–	–	–
COc1ccc(NC(=O)COC(=O)c2ncc(Cl)c(Cl)c2Cl)c(OC)c1	–	–	–	–	-41
CCOC(=O)Cc1csc(NC(=O)Cc2ccccc2[N+](=O)[O-])n1	–	–	–	–	–
CCc1ccc(-c2cc(C)no2)cc1S(=O)(=O)N1CCC(C)CC1	–	–	–	–	–
COc1ccc(C(=O)NCCn2cc(SCc3cc(C)ccc3C)c3ccccc32)cc1	–	–	–	–	–
CN1CCN(S(=O)(=O)c2ccc(NCc3ccc4c(c3)OCO4)nc2)CC1	–	–	–	–	-33
Cc1ccc(S(=O)(=O)n2c3ccc(F)cc3c3nc(C)sc32)cc1	–	–	–	–	-31
Cc1ccc(NS(=O)(=O)c2ccc(C(=O)NCC(c3ccco3)N3CCCCC3)cc2)cc1 (configuration not stated)	–	–	38.6	–	–
CCCCCOc1ccc(C(=O)CCC(=O)N2CCCC2)cc1	–	–	36	–	–
Cc1cccc(NC(=O)c2cnc3sc(N4CCCC4)nn3c2=O)c1C	–	–	–	–	–
COc1cc(CN2CCN(S(=O)(=O)c3ccccc3)CC2)cc(OC)c1O	–	–	–	–	-61
CCN1CCN(c2ccc(S(=O)(=O)N3CCCCC3)cc2NC(=O)/C=C/c2cc(OC)ccc2OC)CC1	–	30	–	–	–
CC(=O)c1ccc(NC(=S)N2CCN(c3cccc(Cl)c3)CC2)cc1	–	–	–	–	·
C/C(=N\Nc1ccc([N+](=O)[O-])cc1)c1ccc(N2CCOCC2)cc1	–	–	39	–	–
CCOC(=O)c1ccc(NC(=O)c2noc3c2CCCC3)cc1	–	–	–	–	–
O=C(O)c1cc2cc(F)ccc2[nH]1	–	–	44!	–	–
Cc1nn(-c2ccccc2)c2c1C(=O)N(c1ccccc1)C(=O)C(C)(C)C2	–	–	–	–	-39.6
Cc1cccc(CNC(=O)c2cc3cc(S(=O)(=O)N4CCCCC4)ccc3n2C)c1	–	–	–	–	-46.3
COc1ccc(S(=O)(=O)NCCc2sc(C)nc2C)cc1F	–	–	–	–	–
O=C(NCCc1ccc(Cl)cc1)Nc1ccc(Cl)cc1	–	–	–	–	-34.4
CCOc1ccc(-n2c(C)c(C(=O)OC)c3cc(O)ccc32)cc1	–	–	–	–	–
CCNc1nc(CN2CCCCC2)nc2scc(-c3ccccc3)c12	–	–	–	–	-38
CCN(Cc1ccccc1)C(=O)Cn1c(=O)n(-c2ccc(Cl)cc2)c(=O)c2c(C)c(C)sc21	–	–	–	–	–
CC1CCCC(NCC(O)COC(c2ccc(F)cc2)c2ccc(F)cc2)C1C (configuration not stated)	–	–	62.6	–	–
SMILES	D1 potentiator	TRHR enhancer	D1 ag	TRHR ag	D1 antag
O=c1c2[nH]c3cc(Br)sc3c2cnn1Cc1ccccc1F	–	–	–	–	–
CC1CCc2c(sc(NC(=O)COc3ccccc3C(C)(C)C)c2C#N)C1 (configuration not stated)	–	–	–	–	–
COc1ccc(OC)c(/C=C/c2nc3ccccc3c(=O)n2-c2ccc(F)c(Cl)c2)c1	–	–	–	–	–
Cc1ccccc1CS(=O)(=O)CCC(=O)NCCCN1CCOCC1	–	–	–	–	-44
CCCCC(=O)OCC(=O)c1[nH]c(C)c(C(C)=O)c1C	–	35.0	–	–	–
CCc1cc2cc(C)ccc2nc1SCC(=O)NNC(=O)c1ccco1	·	–	34	–	–
CC(=O)N(/N=C1\Sc2ccccc2C1=O)c1ccccc1C	–	–	–	–	–
CCOc1ccccc1NC(=O)CSc1c(C)cnc2c1c(=O)n(C)c(=O)n2C	–	–	–	–	·
O=C1C(=O)N(Cc2cccnc2)C(c2cccc(F)c2)/C1=C(/O)c1ccc2c(c1)OCO2 (configuration not stated)	–	–	–	–	-62
CCOc1ccc(NC(=O)Cn2cc(S(=O)(=O)NC)c(S(=O)(=O)NC)c2)cc1	–	–	–	–	–
CCC(C)NC(=O)c1c(-c2ccccc2)c(-c2ccccc2)nn(C)c1=O (configuration not stated)	–	–	–	–	–
COc1ccc(-c2cc(C(=O)NCc3ccccc3)no2)cc1OC	–	–	37.3	–	–
CC(C)(C)c1ccc(C(=O)NNC(=O)c2cccc(-n3cnnn3)c2)cc1	–	–	–	–	–
CCc1cccc(NC(c2nnc(-c3ccccc3)o2)c2ccc(F)cc2Cl)c1 (configuration not stated)	–	–	–	–	–
CSc1cccc(NC(=O)N2CCN(c3cc(-c4noc(C)n4)ccc3C)CC2)c1	–	–	–	–	–
Cc1cc(C)c2c(n1)sc1c(-c3ccccc3)c(C#N)c(N)nc12	–	–	–	–	–
CCC(=O)NC(c1ccc(Br)o1)c1cc(Cl)c2cccnc2c1O (configuration not stated)	–	–	89	30	–
COc1cccc(Cc2nc3ccccc3nc2SCC(=O)NCc2ccc(C)cc2)c1	–	–	–	–	–
CCOC(=O)Cc1csc(NS(=O)(=O)c2cccc([N+](=O)[O-])c2)n1	–	36	–	–	–
CC(=O)Cc1nsc(NC(=O)c2ccc(-c3cc(Cl)ccc3Cl)o2)n1	–	–	–	–	–
COc1ccc(OC)c(-c2noc(N3CCN(c4cccc(C)c4C)CC3)n2)c1	–	–	–	–	–
CCc1ccc(CNC(=O)c2ccc(CSc3nc4ccncc4n3Cc3ccccc3)cc2)cc1	–	–	–	–	–
CCN(CC)c1ccc(/C=C(/C#N)c2nc3ccc(C)cc3[nH]2)c(OC(C)C)c1	–	–	100	83	–
O=S(=O)(NCC(c1cccnc1)N1CCN(c2ccc(F)cc2)CC1)c1cccs1 (configuration not stated)	–	–	–	–	-31.1
O=C(Cn1c(=O)n(Cc2ccc3c(c2)OCO3)c(=O)c2oc3ccccc3c21)Nc1ccccc1	–	–	–	–	–
Cc1ccc(Nc2nc3nonc3nc2Nc2cccc(C(F)(F)F)c2)cc1Cl	–	–	–	–	-35.0
CCc1ccc(NC(=O)CNS(=O)(=O)c2c(C)noc2C)cc1	–	–	–	–	-31
COc1ccc(C(=O)C2CCN(C(=O)c3ccc(F)cc3)CC2)cc1	–	–	–	–	–
COc1ccc(N2C(S)=C(C#N)C(=O)NC2c2ccc(OC)c(OC)c2)cc1 (configuration not stated)	–	30.1	–	–	–
Cc1ccnc(NS(=O)(=O)c2cc(-c3cc(C)no3)ccc2C)c1	–	–	–	–	–

Screens: PubChem, National Center for Advancing Translational Sciences (NCATS)
